Screening data deposited in PubChem by National Center for Advancing Translational Sciences (NCATS).
Rows were chosen to be rich in hits. Some 3.9% of all compounds tested hit in one or more screens of this group.
Tb PFK block: qHTS Assay to Find Inhibitors of T. brucei phosphofructokinase | ATP-dependent 6-phosphofructokinase (Trypanosoma brucei brucei), O15648 | T. brucei PFK, ADP-Glo luminescence | Potency, µM (top dose mostly 57.5 µM), for the others: at the highest dose activity, negative = inhibition, usual class: inhibitors | actives 0.17% (n = 330,000) | AID 485367, 2010;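 further: 0% = uninhibited 1x PFK enzyme wells and -100% = no-enzyme wells; nearly all actives have a fitted effect of over 60% in size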
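Compounds were pin-transferred as a titration series up to 57 uM into substrate buffer (0.5 mM F6P, 0.1 mM ATP, pH 8.0), then 1.25 nM PFK was added and reactions ran 45 min before ADP-Glo detection.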
BRCA1 expr up: qHTS Assay to Identify Small Molecule Activators of BRCA1 Expression. MCF7-BRCA1-FFLuc reporter, luminescence, 48 h; response scale: scaled: vehicle 0%, 10 µM genistein 100%. Potency, µM (top dose mostly 46.1 µM), for the others: at the top dose activation, hits mostly activators. actives 1.1% (n = 380,000). AID 624202, 2012; further: nearly all actives have a fitted effect of over 80% in size
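Luminescence from a BRCA1-driven firefly luciferase in MCF7 cells was read after 48 h compound exposure at 37 C. Data normalized against DMSO and a 10microM genistein activation control, then curve-fitted across the titration.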
PLK1 PBD inh: qHTS for Inhibitors of PLK1-PDB (polo-like kinase 1 - polo-box domain): Primary Screen; Serine/threonine-protein kinase PLK1 (Homo sapiens), P53350; Plk1 PBD binding of FITC phosphopeptide, fluorescence polarization; Potency, µM, without a hit: max response, negative = inhibition, hits mostly inhibitors; actives 2.8% (n = 360,000); AID 720504, 2013; further: series mostly up to about 57 µM; on the % scale 0 is the no-effect control and ±100 the full control effect; nearly all actives have a fitted effect of over 65% in size
Target sequence (P53350 whole entry, looked up, the tested form may be a part): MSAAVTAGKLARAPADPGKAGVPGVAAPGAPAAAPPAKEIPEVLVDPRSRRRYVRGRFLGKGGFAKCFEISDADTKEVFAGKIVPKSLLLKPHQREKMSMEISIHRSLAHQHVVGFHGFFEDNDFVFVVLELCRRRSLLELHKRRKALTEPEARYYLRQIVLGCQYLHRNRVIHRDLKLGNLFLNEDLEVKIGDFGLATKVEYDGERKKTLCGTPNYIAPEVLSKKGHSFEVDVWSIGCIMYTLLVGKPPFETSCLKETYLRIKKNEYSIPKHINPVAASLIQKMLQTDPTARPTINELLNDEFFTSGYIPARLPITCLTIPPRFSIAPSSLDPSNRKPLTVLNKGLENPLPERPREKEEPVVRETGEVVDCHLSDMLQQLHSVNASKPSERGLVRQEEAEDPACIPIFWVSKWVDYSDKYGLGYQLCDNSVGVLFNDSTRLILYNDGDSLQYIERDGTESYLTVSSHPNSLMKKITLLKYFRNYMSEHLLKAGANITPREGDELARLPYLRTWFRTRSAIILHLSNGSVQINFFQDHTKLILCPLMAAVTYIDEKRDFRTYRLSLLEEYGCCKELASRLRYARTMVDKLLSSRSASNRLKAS
VDR inh: Inhibitors of the vitamin D receptor (VDR): qHTS; Vitamin D3 receptor (Homo sapiens), P11473; VDR-SRC2-3 peptide fluorescence polarization, 2 h; Potency, µM, for inactives: max response, negative = inhibition, actives largely listed as inhibitors; actives 0.93% (n = 400,000); further: on the % scale 0 is the no-effect control and ±100 the full control effect
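Inhibition of the VDR/SRC2-3 peptide interaction is quantified by fluorescence polarization. Compounds (23 nl, pintool) incubate with the reagents for 2 hours at ambient room temperature.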
Active calls of the source: *; u = inconclusive; x = no result shown. The call rests on the fitted dose curve; in most records, active means well fitted curve in the direction sought with a large enough effect; inconclusive means small, poorly fitted or top-dose-only effect, or another doubt; inactive means no such curve, though single readings can be large; an effect the other way counts as inactive or inconclusive. Potency means the concentration at half of the fitted maximal effect.

SMILES	Tb PFK block	BRCA1 expr up	PLK1 PBD inh	VDR inh
COc1ccc(C(=O)NCc2ccc3c(c2)OCO3)c(OC)c1	-3%	9%	27µM*	u
CCCN(C(=O)c1cc(S(=O)(=O)N(C)c2ccccc2OC)ccc1C)C1CCS(=O)(=O)C1 (stereo not given)	x	6%	-13%	8%
O=C1NN(c2ccc(Cl)cc2)C(=O)/C1=C\c1ccc(-c2cccc(C(=O)O)c2)o1	-8%	8.9µM*	24µM*	u
N#CC1=C(S)N(c2ccccc2)C(c2ccc(-c3ccccc3Cl)o2)NC1=O (stereo not given)	4%	3%	19µM*	40µM*
Cc1cc(-c2ccccc2)n(-c2ccccc2)n1	3%	8.9µM*	-17%	9%
COc1ccc([C@H]2Cc3cccc(O)c3C(=O)O2)cc1O	0%	0%	3%	-12%
COCc1cccc(C2=CC(=O)C[C@H](c3ccc(F)cc3)C2)c1	4%	18%	30µM*	u
O=C(Cn1cnc(S(=O)(=O)N2CCCCC2)c1)NCc1ccco1	-2%	-2%	-2%	-11%
CCC(=O)c1ccc(OCCSc2ncccn2)cc1	3%	u	27µM*	-6%
O=C(CCc1nnc2n(Cc3ccccc3Cl)c(=O)c3ccccc3n12)Nc1ccc(F)cc1	x	x	x	-3%
Cc1cc(C)nc(N/N=C/C2=C(N3CCOCC3)C(=C/c3ccccc3)/CC2)n1	1%	-52%	-16%	-10%
CCOC(=O)c1c(N)ssc1=S	u	0%	6.7µM*	-26%
CCOC(=O)c1ccc(NS(=O)(=O)c2cc3c(cc2C)NC(=O)CO3)cc1	12%	0%	30µM*	-11%
O=[N+]([O-])c1ccc(COc2cccc3cccnc23)cc1	-6%	11µM*	2%	-18%
COc1ccc(CC(=O)NNc2ncnc3c2cnn3Cc2ccccc2)cc1OC	-1%	-14%	27µM*	-21%
CC(=O)NNC(=S)Nc1cc(S(=O)(=O)N(C)C)ccc1C	0%	-4%	-6%	-6%
OC(c1cc(F)cc(Cl)c1)c1ncc(-c2ccc3ccccc3c2)[nH]1 (stereo not given)	x	-1%	0%	x
Cc1ccc(S(=O)(=O)Nc2nnc(C(C)(C)C)s2)cc1	-1%	0%	24µM*	-25%
O=C(Nc1nc(-c2ccccn2)cs1)c1ccc([N+](=O)[O-])o1	-21%	-72%	13µM*	-12%
CCCOc1ccc(C(=O)Nc2ccccc2[N+](=O)[O-])cc1	x	3.2µM*	u	-5%
CCOC(=O)c1nn(-c2ccc(C)c(C)c2)c(=O)c2c(N)scc12	12%	-36%	17µM*	8%
O=c1c(-c2ccc(O)cc2)coc2cc(OC3OC(CO)C(O)C(O)C3O)ccc12 (stereo not given)	-5%	6.3µM*	-2%	-17%
COc1ccccc1NC(=O)C(C)OC(=O)CCNS(=O)(=O)c1cccc(C(F)(F)F)c1 (stereo not given)	0%	0%	4%	-10%
CCOC(=O)C1=C(CSc2nc3c(cc2C#N)CN(C)CC3)OC(N)=C(C#N)C1c1ccccc1 (stereo not given)	-9%	-23%	-23%	-14%
CC(C)c1ccc(N2C(=O)CC(Sc3nc4ccccc4o3)C2=O)cc1 (stereo not given)	-5%	-10%	-19%	-1%
SMILES	Tb PFK block	BRCA1 expr up	PLK1 PBD inh	VDR inh
Cc1oc2cc(O)ccc2c(=O)c1-c1cnn(-c2ccccc2)c1	3%	-1%	-7%	1%
NNC(=O)c1ccc(C(=O)N(c2ccccc2)c2ccccc2)cc1	x	-4%	x	x
CO[C@H]1CN(C)C(=O)c2cc(NC(=O)c3cc(C)on3)ccc2OC[C@@H](C)N(C(=O)C2CC2)C[C@H]1C	x	x	-1%	x
CC(C)(C)OC(=O)NC(CC(=O)OCc1ccccc1)C(=O)O (stereo not given)	-6%	8%	-12%	-6%
Cc1ccc(Nc2nc(-c3sc(N)nc3C)cs2)cc1	-12%	-27%	u	79µM*
Cc1nnsc1Sc1ccccc1	-2%	4%	12µM*	-14%
COc1cccc(/C=C2/CCC(CN(C)C)C2=O)c1 (stereo not given)	x	-83%	3.4µM*	40µM*
Cn1c(-c2cccs2)nc2ccccc21	-5%	7.9µM*	-26%	-16%
COc1ccc(-c2nn(-c3ccccc3)cc2C#N)cc1	0%	4µM*	0%	-5%
O=C(/C=C/c1cccc(Oc2ccccc2)c1)N1CCOCC1	-2%	8.9µM*	-6%	9%
CCOC(=O)c1ccc(NC(=O)c2cccc(C)c2[N+](=O)[O-])cc1	0%	52%	-10%	-14%
Cc1ccc(NC(=O)c2ccc(OC(=O)c3cc4ccccc4o3)cc2)cc1	2%	4µM*	-17%	13%
Cc1cc(-n2c(C)cc(C(=O)CN3C(=O)NC4(CCCCCC4)C3=O)c2C)no1	1%	-4%	-2%	7%
Cc1cccc(OCC(=O)Nc2sc3c(c2C#N)CCC3)c1	-7%	10µM*	-6%	5%
CCn1c(CSc2nc3ccccc3s2)nnc1SCC(=O)c1ccc(Cl)cc1	-9%	18%	3µM*	u
CCOC(=O)c1cc(-c2ccc3c(c2)OCCO3)n[nH]1	2%	u	-14%	14%
COC(=O)CCC(=O)Nc1sc(C)c(C)c1C(N)=O	-11%	4%	4.7µM*	50µM*
CN(C)c1ccc(NC(=O)c2cccc(C(=O)Nc3ccc(N(C)C)cc3)n2)cc1	u	-23%	-21%	79µM*
O=C(NCCc1ccc(Cl)cc1)c1cnc2n(c1=O)CCS2	0%	u	-16%	14%
CC(=O)O[C@H]1[C@@H](O)[C@H](O)[C@H](Oc2c(O)c(C)c3c4c2[C@@H](C)CC[C@@H]4[C@@H](C)C[C@H]3C=C(C)C)O[C@H]1C	7%	-70%	11%	0%
COc1ccccc1NC(=O)CSc1n[nH]c(-c2ccco2)n1	x	10%	27µM*	u
Clc1ccc(Cl)c(-c2nn3c(Cn4cnc5ccccc54)nnc3s2)c1	x	-1%	-11%	-1%
CN(C)c1ccc(C2CCc3ccccc3N2C(=O)c2ccccc2)cc1 (stereo not given)	x	-8%	x	x
COc1ccc(C(=O)Nn2cnc3ccccc3c2=O)c(OC)c1	6%	8.9µM*	-2%	-1%
CSC[C@H](NC(=O)COc1cc2c(c3oc(=O)c(C)c(C)c13)CCC(C)(C)O2)C(=O)O	-6%	8%	-14%	-19%
SMILES	Tb PFK block	BRCA1 expr up	PLK1 PBD inh	VDR inh
COc1ccccc1C(=O)Nc1ccccc1OCc1cc(=O)n2c(C)csc2n1	x	-3%	x	1%
CCOc1ccc(CCNC(=O)c2cc3c(=O)[nH]c4ccc(C)cc4c3s2)cc1OCC	x	6%	x	-19%
CC1CC(C)CN(C(=O)Nc2ccc(Br)cc2)C1 (stereo not given)	1%	30%	30µM*	-12%
CN(Cc1ccccc1)C(=O)C1CCN(S(=O)(=O)c2cccc3nsnc23)CC1	0%	-1%	3.4µM*	u
Cc1nc(C(N)=O)c(N)n1CCc1ccccc1	0%	6%	-18%	45µM*
O=C(NC(C(=O)O)c1ccccc1)c1ccccc1 (stereo not given)	0%	12%	-1%	1%
CC(C)(CO)NCc1ccc(Br)cc1	-4%	0%	19µM*	28µM*
CC(C)CC1=C/C(=C/c2ccc(-c3ccccc3)o2)C(=O)O1	4%	-19%	11µM*	u
Cc1ccc(C(=O)NNC(=O)Cn2nnc3ccccc32)cc1	1%	74%	2%	9%
